# Bioassay records: PubChem BioAssay, National Center for Advancing Translational Sciences (NCATS)
# Rows were chosen to be rich in hits. Some 15% of all compounds tested hit in one or more screens of this group.
# DT40 TDP1 no CPT: qHTS for Inhibitors of human tyrosyl-DNA phosphodiesterase 1 (TDP1): qHTS in cells in absence of CPT. DT40 Tdp1-/- hTDP1 cells, no CPT, ATP luminescence, 48 h. AID 686978, 2013. 15% of 420,000 active. Potency, µM (titrated, usually from 46.2 µM), without a hit: at the highest dose activity change, negative = growth inhibition, usual class: inhibitors; also: nearly all actives have a fitted effect of over 55% in size
#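 Readout: luminescence from CellTiter-Glo after 30 min in the dark at RT. Cells: DT40 Tdp1-/- with stable hTDP1, 400/well. Exposure: compounds alone, ≥48 hr, 37 °C.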
# ALOX12 inh: ALOX12 (human) lipoxygenase inhibition | P18054 | purified 12hLO, xylenol orange hydroperoxide absorbance | Potency, µM (doses to about 108 µM), for inactives: at the highest dose activity change, negative = inhibition, usual class: inhibitors | 1.1% of 580,000 active
#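 Purified human 12hLO (150 nM final) in 25 mM Hepes, 0.01% Triton X-100, pH 7.0 was preincubated 15 min at room temperature with compound. Then 40 uM arachidonic acid was added, 30 min. Hydroperoxide was read by Fe-XO absorbance ratio 573/405 nm.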
# VP16 counter: counter-screen for ROR gamma inhibitors: Gal4-VP16 reporter. Drosophila S2 Gal4-VP16 UAS-luciferase, luminescence, 20 h. Potency, µM (doses to about 53.6 µM), for inactives: at the top dose activity, negative = inhibition, usual class: inhibitors. 3.5% of 310,000 active. AID 2546;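 also: Gal4-VP16 expression switched on by copper sulfate through the metallothionein promoter; nearly all actives have a fitted effect of over 50% in size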
# DT40 TDP1 CPT: growth inhibition of DT40 Tdp1-/-;hTDP1 cells with camptothecin (screen for TDP1 inhibitors); AID 686979; 12% of 420,000 active; Potency, µM (doses to about 46.2 µM), inactives show at the top dose activity change, negative = growth inhibition, most hits filed as inhibitors; chicken DT40 Tdp1-/-;hTDP1 cells + 20 nM CPT, ATP luminescence, 48 h; also: nearly all actives have a fitted effect of over 55% in size
#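 Cell growth measured by CellTiter-Glo luminescence after a minimum 48 h, 37 C compound exposure with 20 nM CPT in Tdp1-knockout DT40 cells stably expressing hTDP1, seeded 400/well; qHTS titration format.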
# ELG1 DNA repair: inhibitors of ELG1-dependent DNA repair in HEK293T cells | HEK293T ELG1-luciferase reporter, luminescence, 16 h; DNA damage induced by 5-fluorouridine | Potency, µM (top dose mostly 46.1 µM), inactives show top-dose activity change, negative = inhibition, most hits filed as inhibitors | 2.3% of 330,000 active | AID 504467; also: nearly all actives have a fitted effect of over 55% in size
#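 Cells (2,000 per well) received 5-fluorouridine plus test compound or DMSO and were incubated 16 hr at 37 °C, 5% CO2. Luciferase activity was read by luminescence 30 min after ONE-Glo addition; signal suppression marked inhibition of damage-induced ELG1 function.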
# RORgamma inh: inhibitors of mouse ROR gamma transcriptional activity; 5.4% of 310,000 active; Drosophila S2 Gal4-RORgamma UAS-luciferase reporter, 20 h; Potency, µM (top dose mostly 53.6 µM), for the others: top-dose activity change, negative = inhibition, actives largely listed as inhibitors; P51450; AID 2551; also: nearly all actives have a fitted effect of over 60% in size
# Target sequence (P51450 whole entry, looked up, the tested form may be a part): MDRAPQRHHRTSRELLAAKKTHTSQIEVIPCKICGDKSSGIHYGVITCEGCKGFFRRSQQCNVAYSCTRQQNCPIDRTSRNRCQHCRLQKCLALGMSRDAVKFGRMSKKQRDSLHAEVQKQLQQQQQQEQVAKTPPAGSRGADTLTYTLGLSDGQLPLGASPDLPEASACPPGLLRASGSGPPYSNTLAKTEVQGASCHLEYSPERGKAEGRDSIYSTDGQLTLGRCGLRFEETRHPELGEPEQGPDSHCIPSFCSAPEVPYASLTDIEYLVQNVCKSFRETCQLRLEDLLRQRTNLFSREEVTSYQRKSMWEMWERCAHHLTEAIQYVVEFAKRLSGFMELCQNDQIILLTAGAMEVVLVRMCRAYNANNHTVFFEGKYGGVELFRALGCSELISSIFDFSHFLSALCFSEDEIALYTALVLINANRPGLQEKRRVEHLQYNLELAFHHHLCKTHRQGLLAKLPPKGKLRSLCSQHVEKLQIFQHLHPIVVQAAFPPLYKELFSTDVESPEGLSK
#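 A Gal4/UAS one-hybrid system in insect cells: metallothionein-promoter Gal4–ROR gamma fusion plus Photinus luciferase reporter. Copper sulfate 700 uM final, 20 hr ambient incubation, luminescent detection after 10 min with reagent.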
# The depositor's hits bear a star; i = inactive; ? = inconclusive; . = no result shown; ! = not active in a repeat; [ ] = remark or other dose. Calls follow the shape of the dose curve; as a rule, active = well fitted curve in the direction sought with a large enough effect; inconclusive = small, poorly fitted or top-dose-only effect, or another doubt; inactive = no such curve, though single readings can be large; an effect the other way counts as inactive or inconclusive. % is scaled to controls: 0 for no effect and ±100 for the full control effect; potency is read from the fitted curve at half-maximal effect.
SMILES,DT40 TDP1 no CPT,ALOX12 inh,VP16 counter,DT40 TDP1 CPT,ELG1 DNA repair,RORgamma inh
COc1ccccc1-n1c(-c2ccccc2Br)nc2ccccc2c1=O,18µM*,9%,-1%,23µM*,-15%,0%
O=C(NCc1ccc(F)cc1)[C@H]1CN2CC[C@H]1C[C@@H]2Cn1cc(-c2ccccc2)nn1,.,1%[176 µM],.,.,.,.
Cc1ccc(-c2cc(-c3ccccc3)cc(-c3ccccc3)[n+]2-c2ccccc2)cc1,0.92µM*,?,.,1.6µM*,?,.
O=P(Nc1cccnc1)(Oc1ccccc1)Oc1ccccc1,-11%,-3%,-3%,21%,1%,36%
Cc1cccc(C)c1-n1nnnc1C(c1ccccc1)N1CCC2(CC1)C(=O)NCN2c1ccccc1 (stereo unspecified),21µM*,-21%,.,23µM*,.,.
CCOC(=O)COc1ccc(/C=C2\C(=O)NC(=S)N(c3ccc(OC)cc3)C2=O)cc1OC,17%,0%,6%,6%,5%,14%
O[C@H]1[C@H](NCc2ccncc2)[C@H]2CO[C@H](O2)[C@@H]1N1CCOCC1,.,-23%[176 µM],.,.,.,.
CCCCn1nnnc1C(CCSC)N1CCC2(CC1)C(=O)NCN2c1ccccc1 (stereo unspecified),?,5%,.,23µM*,.,.
C[C@]12CC[C@H]3[C@@H](CCC4=CC(=O)CC[C@@]43C)[C@H]1CC[C@H]2O,.,2%,.,.,.,.
CCCn1cc(S(=O)(=O)c2ccc(OC)cc2)c(=O)c2cc(F)c(N3CCCCCC3)cc21,23µM*,-10%,.,?,.,.
COc1ccc(CN2C(=O)NC(=O)/C(=C/c3ccoc3)C2=O)cc1,?,?,-1%,?,-7%,-21%
COc1ccc(CCN)cc1OC,-18%,39%,-8%,-19%,13%,-1%
O=C1c2ccccc2-c2cccc3cccc1c23,18µM*!,?,4%,21µM*!,.,24%
O=C(CCC(=O)N1CCOc2ccc(Cl)cc21)N1CCC2(CC1)OCCO2,28%,2%,-8%,-2%,23%,-7%
Cc1ccc(NC(=O)N2CCN(c3cc(-c4noc(C)n4)ccc3C)CC2)c(F)c1,16µM*,-17%,.,?,.,.
COC(=O)c1ccc(N2C(=O)CC(N3CCC(n4c(=O)[nH]c5ccccc54)CC3)C2=O)cc1 (stereo unspecified),-25%,0%,-7%,?,-13%,30%
COc1cc2c(cc1OCC1CC1)NC(=O)C21CCN(CCC(C)C)CC1,.,34%[176 µM],.,.,.,.
COC(=O)C1=C(c2ccc(F)cc2OCc2ccccc2)C[C@@H]2CC[C@H]1N2C(=O)NC1CCN(Cc2ccccc2)CC1,23µM*,-4%,.,8.2µM*,-29%,.
CCC(=NCCN1CCOCC1)c1c(O)n(-c2ccccc2C)c(=O)[nH]c1=O,1%,?,-3%,8%,-2%,9%
COC(=O)C1=C(N)Oc2n[nH]c(-c3ccccc3)c2C12C(=O)N(C)c1ccccc12 (stereo unspecified),.,-27%,.,.,.,.
O=C(O)c1ccccc1-c1ccc(C=C2C(=O)N(c3ccccc3)C(=S)N(c3ccccc3)C2=O)o1,2%,32µM*,-1%,?,?,-24%
CCc1ccccc1NC(=O)Nc1cc(C(=O)NCc2ccc(C(C)C)cc2)ccc1N1CCCC1,?,-19%,.,?,.,.
CCOc1ccc(CN(CCc2ccc3c(c2)OCO3)Cc2cccc(Br)c2)cc1,?,?,.,2.1µM*,.,.
COc1cc2c(cc1OC)-c1c(OC)c(OC)c(OC)c3ccnc(c13)C2=O,3.7µM*,-10%,-4%,4.1µM*,6.5µM*,-16%
CN(C)C(=O)Nc1cccc(C(F)(F)F)c1,.,.,3%,.,.,10%
SMILES,DT40 TDP1 no CPT,ALOX12 inh,VP16 counter,DT40 TDP1 CPT,ELG1 DNA repair,RORgamma inh
O=C1CO[C@H]2CN(Cc3cccnc3)C[C@H]2N1c1ccccc1,.,-18%[176 µM],.,.,.,.
Cc1ccc(CNC(=O)c2ccc(CSc3nc4ccncc4n3Cc3ccc(C)cc3)cc2)cc1,8.2µM*,-2%,.,5.2µM*,.,.
COc1ccc(CNC[C@H]2C[C@@H]3CCN2C[C@@H]3c2cc(C3CCCCC3)nn2C)cc1,.,42%[176 µM],.,.,.,.
COc1ccc(OC)c(CN2CCN(C(=O)Cc3ccccc3)CC2)c1,-3%,?,-2%,-21%,-14%,18%
CN1Cc2ccccc2-n2ccnc2C12CCN(C(=O)c1cc(F)cc(F)c1)CC2,.,12%,.,.,.,.
Cc1ccc(O)c(CN2CCN(c3ccccc3)CC2)c1,-14%,34%,-6%,-3%,-7%,2%
COc1ccc(C(=O)NC[C@H]2C[C@@H]3CCN2C[C@@H]3c2cc(-c3ccccc3Br)nc(C)n2)cc1,.,5%,.,.,.,.
CN1CCCCCCN(Cc2ccccn2)[C@H]2CCC[C@H]2C1=O,.,i,.,.,.,.
C[C@H](CO)N1C[C@H](C)[C@@H](CN(C)Cc2ccc(Cl)c(Cl)c2)Oc2c(NC(=O)c3ccncc3)cccc2C1=O,?,16%,.,21µM*,?,.
CCN(C1CCOCC1)C1CNC1,.,6%,.,.,.,.
Cc1ccc(COc2ccc(CC(C)N)cc2)cc1 (stereo unspecified),.,13%,.,.,.,.
COc1cccc2c1NC1(C)c3ccccc3-n3nncc3CN1C2=O (stereo unspecified),.,-17%,.,.,.,.
